Measured values reported in the supplement of paper PMC13172266.
Where a name gives a salt, the structure may show the parent alone.

Legend:
Test in all cases: cell proliferation relative to vehicle (% of vehicle); higher = less growth inhibition
Details in all cases: 72 h
[1] = tested on: U2932 TK216-resistant clone 2
Outline: (§1)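 A targeted inhibitor library of 348 compounds was tested on the ABC-DLBCL line U2932, both parental and two clones made resistant to an ETS-targeting agent by repeated exposure over almost a year. Cells were grown at 37°C and 5% CO2 in medium with 10% FBS, then treated at 500 nM or 50 nM for 72 h. MTT was added for 4 h, stopped with 25% SDS, and absorbance was read on a Cytation 3. Proliferation is reported as percent of proliferating cells relative to vehicle (DMSO).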

[2] = tested on: U2932 TK216-resistant clone 3
Outline: as §1

U2932 parental = tested on: U2932 parental
Outline: as §1

Row | SMILES | cell proliferation ([1]; 50 nM) | cell proliferation ([1]; 500 nM) | cell proliferation ([2]; 50 nM) | cell proliferation ([2]; 500 nM) | cell proliferation (U2932 parental; 50 nM) | cell proliferation (U2932 parental; 500 nM)
1 | O=C(O)C(=O)c1cn(Cc2ccccc2)c2ccc(-c3ccc(OC(F)(F)F)cc3)cc12 [Tiplaxtinin (PAI-039)] | 99.5 | 93.1 | 100 | 98.5 | 102 | 99.3
2 | CC(O)(CS(=O)(=O)c1ccc(F)cc1)C(=O)Nc1ccc(C#N)c(C(F)(F)F)c1 (centres undefined) [Bicalutamide] | 109 | 104 | 103 | 97.8 | 102 | 96.5
3 | O=P1(NCCCl)OCCCN1CCCl (centres undefined) [Ifosfamide] | 108 | 107 | 102 | 103 | 103 | 93.4
4 | O=C(O)CCCc1ccc(N(CCCl)CCCl)cc1 [Chloroambucil] | 101 | 99.4 | 98.4 | 101 | 99.7 | 98.7
5 | CC(=O)OC(C)(C)/C=C/C(=O)[C@](C)(O)[C@H]1[C@H](O)C[C@@]2(C)[C@@H]3CC=C4[C@H](C[C@H](O)C(=O)C4(C)C)[C@]3(C)C(=O)C[C@]12C [Cucurbitacin B] | -2.74 | -3.79 | 0.167 | -2.48 | -0.672 | -0.512
6 | Cc1sc2c(c1C)C(c1ccc(Cl)cc1)=N[C@@H](CC(=O)OC(C)(C)C)c1nnc(C)n1-2 | 91 | 58.9 | 77.2 | 57.4 | 92.1 | 55.1
7 | CC1=C(O)C(=O)C=C2C1=CC=C1[C@@]2(C)CC[C@@]2(C)[C@@H]3C[C@](C)(C(=O)O)CC[C@]3(C)CC[C@]12C [Celastrol] | 77.9 | 18.8 | 85 | 27.8 | 80.6 | 24.1
8 | C/C(=C\c1csc(C)n1)[C@@H]1C[C@@H]2O[C@@H]2CCC[C@H](C)[C@H](O)[C@@H](C)C(=O)C(C)(C)[C@@H](O)CC(=O)O1 [Epothilone A] | 12.4 | 10 | 7.03 | 9.75 | 9.49 | 10.1
9 | Cn1cc(C2=C(c3cn(C4CCN(Cc5ccccn5)CC4)c4ccccc34)C(=O)NC2=O)c2ccccc21 | 110 | 103 | 99.8 | 97.1 | 103 | 107
10 | O=S(=O)(CC1CS1)c1ccc(Oc2ccccc2)cc1 (centres undefined) | 102 | 97.6 | 98.2 | 104 | 95.5 | 99.7
11 | Cn1c(CCCC(=O)O)nc2cc(N(CCCl)CCCl)ccc21 [Bendamustine HCl] | 111 | 108 | 102 | 102 | 99.3 | 90.2
12 | COc1ccc(C[C@H]2NC[C@H](O)[C@H]2OC(C)=O)cc1 [Anisomycin] | 55.2 | 25.4 | 69 | 29.3 | 66.9 | 20.5
13 | COc1cc2c(cc1OC)C1CC(=O)C(CC(C)C)CN1CC2 (centres undefined) [Tetrabenazine (Xenazine)] | 101 | 96.2 | 106 | 107 | 103 | 93.2
14 | N[C@@H]1C[C@H]1c1ccccc1 [Tranylcypromine (2-PCPA) HCl] | 108 | 107 | 111 | 102 | 101 | 100
